Mdm2-MdmX inh – inhibitors of human Mdm2/MdmX interaction; AID 485346; inhibition, % at 8 µM; 3% of 330,000 active; SaOS-2 split-luciferase Mdm2/MdmX complementation, luminescence; O15151+Q00987;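 active means inhibition of at least 50% at 8 µM in the primary screen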
tim23-1 inh – growth inhibitors of tim23-1 mutant yeast. S. cerevisiae tim23-1 growth, BacTiter-Glo luminescence, 24 h. 1.3% of 330,000 active. inhibition, % at 20 µM;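 active means growth inhibition of the mutant yeast at or above 50%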;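 further: temperature-sensitive mutant grown at 25 °C; plate controls were DMSO-treated mutant yeast for no effect and medium wells lacking yeast for full effect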
tim10-1 inh – tim10-1 yeast growth inhibition. S. cerevisiae tim10-1 ts strain growth, BacTiter-Glo, 24 h. inhibition, % at 20 µM. 2.2% of 330,000 active. AID 463190;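 active means inhibition of at least 40%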;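 further: mutant grown at 25 °C; 0% = DMSO wells with yeast and 100% = wells holding no yeast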
MPTP block – blocks calcium-induced mitochondrial swelling | isolated mouse mitochondria, Ca2+ swelling absorbance, 30 min | inhibition, % at 10 µM | 1.4% of 360,000 active | AID 602449;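 active means inhibition of 50% or more, scaled per plate between neutral and stimulator controls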;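 further: 0% = DMSO wells given calcium and 100% = 1 mM EGTA wells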
TIM10 inh – growth inhibitors of TIM10 yeast strain; S. cerevisiae TIM10 strain growth, BacTiter-Glo luminescence, 24 h; inhibition, % at 10 µM; 1.4% of 330,000 active; AID 463195;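 active means inhibition of 40% or more at the single tested concentration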;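 further: wild-type TIM10 isogenic control strain grown at permissive 25 °C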
Rh123 counter – Rhodamine 123 counter-screen of mitochondrial pore hits. shares compounds with MPTP block. isolated mitochondria, membrane potential, Rhodamine 123 fluorescence. inhibition, % at 10 µM. 78% of 5,000 active. AID 624504; in the data active means inhibition above about 22%;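 further: 0% = DMSO vehicle and 100% = positive control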
MPTP swell DR – dose response confirmation of mitochondrial permeability transition pore inhibitors | shares compounds with MPTP block | isolated mitochondria swelling, absorbance | IC50, µM | 58% of 780 active; in the data active means IC50 below about 20 µM
MPTP counter DR – counter-screen for mitochondrial permeability transition pore inhibitors, dose response. IC50, µM. shares compounds with MPTP block. isolated mitochondria counterscreen, fluorescence read-out. AID 651564. 49% of 780 active; in the data active means IC50 below about 80 µM
An asterisk follows results filed as active; i = inactive; · = no result shown. Compounds with a hit are over-represented: about 6.3% of the library has one in this group of screens.

SMILES	Mdm2-MdmX inh	tim23-1 inh	tim10-1 inh	MPTP block	TIM10 inh	Rh123 counter	others
Cc1nc2ccc(S(=O)(=O)Nc3cccc(-c4nc5cccnc5s4)c3C)cc2s1	9	39	35	98*	5	88*
Oc1c(C=NCc2ccc(F)cc2)[nH]c2ccc(Br)c(Cl)c12	26	14	25	·	28	·
COc1cc(CNC(=O)c2cc(-c3cc(Cl)ccc3OC)n[nH]2)cc(OC)c1	·	·	·	0	·	·
CCOc1ccc(/C=C(\C#N)C(=O)Nc2cccnc2)cc1	11	1	-7	0	-6	·
CC1(C(=O)N2Cc3ccccc3C2)CCN1C(=O)C1(c2ccc(Cl)cc2)CC1 (configuration not stated)	·	·	·	0	·	·
Cc1ccc(NC(=S)NCc2ccc3c(c2)OCO3)cc1C	9	34	24	2	25	·
CN1CCC(N2CCN(C3CN(Cc4ccccc4)S(=O)(=O)C3)CC2)CC1 (configuration not stated)	·	·	·	0	·	·
COC(=O)[C@@]1(Cc2ccccc2)[C@H]2C(=O)N(Cc3ccccc3)C(=O)[C@H]2[C@H]2CN=C(SCC3CC3)N21	40	41	23	5	3	·
O=C(CC1CCCC1)NCCS(=O)(=O)N1CCN(c2ccccc2)CC1	·	·	·	1	·	·
N#Cc1ccc(C2=NC(C(F)(F)F)(C(F)(F)F)c3c(n(Cc4ccco4)c(=O)[nH]c3=O)N2)cc1	1	14	5	84*	9	84*
CCN1CC(C)(C)N(C(=O)c2ccccc2)CC1(C)C	·	·	·	0	·	·
Cc1cc(C)c(S(=O)(=O)NCc2ccncc2)c(C)c1	15	19	-9	87*	-29	72*
COc1ccccc1CNc1nc(NCCOc2ccccc2)c2sccc2n1	·	·	·	60*	·	91*
O=[N+]([O-])c1ccccc1CNc1ccc(F)c(Cl)c1	28	37	36	76*	22	80*
CCNC(=S)Nc1cccc([N+](=O)[O-])c1	10	17	9	·	7	·
CC1=C(C(=O)N2CCCCCC2)CC(CC(=O)NC2CCCCC2)C(=O)N1CCC1=CCCCC1 (configuration not stated)	·	·	·	-2	·	·
CC(C)Cc1ccc(C(C)C(=O)Nc2ccc(O)cc2)cc1 (configuration not stated)	4	1	3	73*	-55	38*
C[C@@H]1COc2cc(N3CCC[C@H]3CO)ccc2S(=O)(=O)N1	·	·	·	-1	·	·
CCOc1ccc(C(=O)Nc2cccc([N+](=O)[O-])c2)cc1Br	-3	-5	12	80*	4	69*
O=C(COc1ccc(-n2ccnc2)cc1)Nc1cccc(Cl)c1	-39	17	11	89*	18	57*
CCCCCCC1CC(CSC(=N)N)OC1=O (configuration not stated)	-12	10	6	91*	-2	-5	MPTP swell DR=i;MPTP counter DR=>80
COCCCNCCCOc1ccc(Cl)cc1C(C)(C)C	44	6	10	82*	14	-15	MPTP swell DR=6*;MPTP counter DR=>80
CN(Cc1ccccc1F)C(=O)c1cccc(NC(=O)CC2SC(N3CCCCC3)=NC2=O)c1 (configuration not stated)	·	·	·	1	·	·
S=C(Nc1ccc(Cl)cc1)Nc1ccc2c(c1)OCCO2	-21	47	32	50*	12	99*
Cc1ccc(/C=C2/SC(=S)N(CCCC(=O)Nc3cc([N+](=O)[O-])ccc3O)C2=O)cc1	37	4	-12	64*	-7	19	MPTP swell DR=4.6*;MPTP counter DR=<2.5*
SMILES	Mdm2-MdmX inh	tim23-1 inh	tim10-1 inh	MPTP block	TIM10 inh	Rh123 counter	others
O=C(C1CC1)N1CCC(c2nc(-c3ccc(S(=O)(=O)NCC4CCCO4)cc3)no2)CC1 (configuration not stated)	9	23	29	66*	2	16	MPTP swell DR=i;MPTP counter DR=46*
O=C(Nc1ccncc1)c1cc(C2CCCCN2C(=O)CCc2ccccc2)on1 (configuration not stated)	·	·	·	-1	·	·
CC(C)(C)C1CCC(OCC(O)CN2CCCC2)CC1 (configuration not stated)	-13	-32	5	1	25	·
S=C(Nc1ccc(Cl)cc1)Nc1ccc2cn[nH]c2c1	13	27	17	93*	0	89*
CSc1ccccc1NC(=O)C(C)N(C)CC(=O)N1CCN(Cc2ccccc2)CC1 (configuration not stated)	·	·	·	-2	·	·
CC1=C(C(=O)OCc2ccccc2)C(/C=C/c2ccccc2)NC(=S)N1 (configuration not stated)	45	36	-4	2	35	·
Cc1cc(Br)ccc1NC(=O)CNC(=O)CN1C(=O)NC2(CCCCCC2)C1=O	-11	18	12	2	19	·
N#Cc1cccc(-c2csc(C(O)c3ccc(F)cc3)n2)c1 (configuration not stated)	·	·	·	0	·	·
CO[C@@H]1CN(C)C(=O)c2cc(NC(=O)NC3CCCCC3)ccc2OC[C@@H](C)N(CCc2ccccc2)C[C@@H]1C	·	·	·	1	·	·
CC(=O)c1c(C)[nH]c(C(=O)OCC(=O)Nc2ccc(Cl)cc2[N+](=O)[O-])c1C	36	18	19	91*	29	93*
Cc1ccc(NC(=O)C2(C)CCN2C(=O)Cc2ccc(C(C)C)cc2)cc1 (configuration not stated)	·	·	·	1	·	·
O=C(NCc1ccco1)Nc1ccc(OC(F)(F)F)cc1	5	26	15	52*	-10	80*
Cc1c(CN(C)C(=O)c2sc3cc(Cl)ccc3c2Cl)cnn1C	-4	19	30	84*	14	80*
O=C(COc1ccc2ccccc2c1Br)Nc1ccncc1	-2	18	16	92*	23	82*
COc1ccc(CNc2cc(C)nc3ncnn23)c(OC)c1	-21	14	12	75*	5	34*
c1ccc(-c2ccc(OCCCNC3CCCC3)cc2)cc1	15	15	14	88*	-25	-7	MPTP swell DR=5.2*;MPTP counter DR=46*
c1ccc(CC2CCN(c3ncnc4sccc34)CC2)cc1	·	·	·	100*	·	98*
O=C(Cc1ccc(S(=O)(=O)N2CCOCC2)s1)Nc1ccccc1N1CCOCC1	12	17	10	0	9	·
COc1ccc(OCCNC(=O)c2ccc3nc(C)c(N(C)C(=O)CCc4ccccc4)n3c2)cc1	·	·	·	1	·	·
CCNC(=S)NCc1ccc(Cl)cc1	6	8	24	-2	18	·
CN1c2ccccc2-c2nc3ccccc3n2C1c1cccs1 (configuration not stated)	10	37	14	-3	26	·
CC(=O)c1sc(-c2ccccn2)nc1C	29	5	1	·	12	·

Source: PubChem BioAssay
